Measurements from PubChem BioAssay.
Activity calls are given as the source filed them.

How the values were obtained:
[1] = binders of probe aFSTL3 on microarray, primary screen, stem cell growth factor project, biochemical, small-molecule microarray, fluorescence 635/667 (AID 1064); conditions: higher = more signal;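 also: measures binding of the biotinylated anti-FSTL3 antibody to printed compounds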
[2] = binders from COS7 lysate, DM2A8 probe, primary screen, torsin A project, cell lysate, small-molecule microarray, fluorescence 635/667 (AID 1065); conditions: higher = more signal, COS7 lysate expressing mutant human TOR1A
[3] = binders of probe aFGF2 on microarray, primary screen, stem cell growth factor project, biochemical, small-molecule microarray, fluorescence 635/667 (AID 1067); conditions: higher = more signal;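 also: measures binding of biotinylated aFGF2 protein to printed compounds on slides; z-score merges feature fluorescence and signal-to-noise across triplicate slides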
[4] = binders of probe aFGF10 on microarray, primary screen, stem cell growth factor project, biochemical, small-molecule microarray, fluorescence 635/667 (AID 1071); conditions: higher = more signal;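 also: score merges 667 nm spot intensity and signal to noise from triplicate slides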
[5] = target: Neurogenic locus notch homolog protein 2 (Homo sapiens) (UniProt Q04721); assay: Notch2 binders on small-molecule microarrays, primary screen, biochemical, small-molecule microarray, 635 nm fluorescence, stem cell growth factors (AID 1073); conditions: Notch2 binding, higher = more signal
[6] = target: Pro-neuregulin-1, membrane-bound isoform (Homo sapiens) (UniProt Q02297); assay: NRG1 binders on small-molecule microarrays, primary screen, psychiatric disease protein project, biochemical, small-molecule microarray, fluorescence 635/667 (AID 1075); conditions: NRG1 binding, 635 nm fluorescence, higher = more signal;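 also: score combines 667 nm spot fluorescence with signal to noise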
[7] = system: Neuregulin-1 EGF-like domain; assay: binders of neuregulin-1 EGF-like domain, primary screen, biochemical, small-molecule microarray, 635 nm fluorescence (AID 1081); conditions: small-molecule microarray binding, higher = more signal;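 also: binding of the protein to compounds printed on small-molecule microarray slides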
[8] = FRG1 promoter luciferase signal modulators, primary screen, FRG1 inhibition for FSHD, cell-based, C2C12 myotubes, firefly/Renilla luciferase, luminescence (AID 1084); conditions: higher = more signal, called active from +8 up or from −8 down
[9] = binders of probe aFST on microarray, primary screen, stem cell growth factor project, biochemical, small-molecule microarray, fluorescence 635/667 (AID 1086); conditions: higher = more signal;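 also: score merges 667 nm fluorescence with signal-to-noise of each printed compound spot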
[10] = binders of probe aHhip on microarray, primary screen, stem cell growth factor project, biochemical, small-molecule microarray, fluorescence 635/667 (AID 1087); conditions: higher = more signal;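 also: score merges spot fluorescence at 667nm with spot signal to noise ratio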
[11] = system: PRMT1 (protein arginine N-methyltransferase 1); assay: PRMT1 binders on small-molecule microarrays, primary screen, biochemical, small-molecule microarray, 635 nm fluorescence (AID 1088); conditions: small-molecule microarray binding, higher = more signal;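 also: binding of Prmt1 protein to compounds spotted on small-molecule microarray slides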
[12] = yeast growth modulation, basal conditions, primary screen, YJM789 clinical isolate, OD600, 24 h (AID 1089);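 also: growth of clinical yeast isolate S. cerevisiae YJM 789 seeded 1000 cells per well; test concentration not given here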; conditions: S. cerevisiae YJM789 growth, higher = more signal, called active from +8 up or from −8 down
[13] = fission yeast growth modulation, primary screen, strain 972, OD600, 24 h, no modulator (AID 1090);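 also: basal condition with compound alone and no growth modifier present; test concentration not given here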; conditions: S. pombe 972 growth, higher = more signal, called active from +8 up or from −8 down
[14] = S. cerevisiae growth modulation with rapamycin, primary screen, strain BY4716, OD600, 96 h (AID 1091); conditions: higher = more signal, called active from +8 up or from −8 down; also: test concentration not given here
[15] = target: Torsin-1A-interacting protein 2 (Homo sapiens) (UniProt Q8NFQ8); assay: LULL1 binders on small-molecule microarray, primary screen, cell lysate, human LULL1 lysate, 635/667 nm fluorescence (AID 1092); conditions: hLULL1 lysate binding, 635 nm fluorescence, higher = more signal;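 also: probe is lysate of COS7 cells overexpressing human LULL1; score merges per-feature 667 nm fluorescence with signal-to-noise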
[16] = E. coli growth modulation, two-sided OD650, primary screen, E. coli filamentation project, strain DRC41, 24 h (AID 1093); conditions: OD650, 24 h, higher = more signal, called active from +8 up or from −8 down;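 also: MC1000 strain lacking acrAB efflux and sulA so SOS filamentation is blocked; test concentration not given here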
[17] = small-molecule microarray binders of probe aLefty2, primary screen, biochemical, biotinylated probe, 635/667 nm fluorescence (AID 1094); conditions: higher = more signal;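 also: score merges spot fluorescence near 667 nm with spot signal-to-noise ratio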
[18] = system: Noggin (protein binding on small-molecule microarray); assay: Noggin binders on small-molecule microarray, primary screen, biochemical, 635/667 nm fluorescence (AID 1095); conditions: 635 nm fluorescence, higher = more signal;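 also: score merges 667 nm feature fluorescence with signal to noise over triplicate slides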
[19] = target: Neurogenic locus notch homolog protein 3 (Homo sapiens) (UniProt Q9UM47); assay: NOTCH3 binders on small-molecule microarray, primary screen, biochemical, 635/667 nm fluorescence (AID 1096); conditions: NOTCH3 binding, 635 nm fluorescence, higher = more signal
[20] = small-molecule microarray binders of probe aEGFR, primary screen, biochemical, biotinylated probe, 635/667 nm fluorescence (AID 1097); conditions: higher = more signal;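 also: probe is a biotinylated anti-EGFR antibody binding compounds printed on slides; score combines fluorescence near 667 nm and signal to noise of each spot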

Sequence of Neurogenic locus notch homolog protein 3 (Homo sapiens) (Q9UM47 whole entry, looked up): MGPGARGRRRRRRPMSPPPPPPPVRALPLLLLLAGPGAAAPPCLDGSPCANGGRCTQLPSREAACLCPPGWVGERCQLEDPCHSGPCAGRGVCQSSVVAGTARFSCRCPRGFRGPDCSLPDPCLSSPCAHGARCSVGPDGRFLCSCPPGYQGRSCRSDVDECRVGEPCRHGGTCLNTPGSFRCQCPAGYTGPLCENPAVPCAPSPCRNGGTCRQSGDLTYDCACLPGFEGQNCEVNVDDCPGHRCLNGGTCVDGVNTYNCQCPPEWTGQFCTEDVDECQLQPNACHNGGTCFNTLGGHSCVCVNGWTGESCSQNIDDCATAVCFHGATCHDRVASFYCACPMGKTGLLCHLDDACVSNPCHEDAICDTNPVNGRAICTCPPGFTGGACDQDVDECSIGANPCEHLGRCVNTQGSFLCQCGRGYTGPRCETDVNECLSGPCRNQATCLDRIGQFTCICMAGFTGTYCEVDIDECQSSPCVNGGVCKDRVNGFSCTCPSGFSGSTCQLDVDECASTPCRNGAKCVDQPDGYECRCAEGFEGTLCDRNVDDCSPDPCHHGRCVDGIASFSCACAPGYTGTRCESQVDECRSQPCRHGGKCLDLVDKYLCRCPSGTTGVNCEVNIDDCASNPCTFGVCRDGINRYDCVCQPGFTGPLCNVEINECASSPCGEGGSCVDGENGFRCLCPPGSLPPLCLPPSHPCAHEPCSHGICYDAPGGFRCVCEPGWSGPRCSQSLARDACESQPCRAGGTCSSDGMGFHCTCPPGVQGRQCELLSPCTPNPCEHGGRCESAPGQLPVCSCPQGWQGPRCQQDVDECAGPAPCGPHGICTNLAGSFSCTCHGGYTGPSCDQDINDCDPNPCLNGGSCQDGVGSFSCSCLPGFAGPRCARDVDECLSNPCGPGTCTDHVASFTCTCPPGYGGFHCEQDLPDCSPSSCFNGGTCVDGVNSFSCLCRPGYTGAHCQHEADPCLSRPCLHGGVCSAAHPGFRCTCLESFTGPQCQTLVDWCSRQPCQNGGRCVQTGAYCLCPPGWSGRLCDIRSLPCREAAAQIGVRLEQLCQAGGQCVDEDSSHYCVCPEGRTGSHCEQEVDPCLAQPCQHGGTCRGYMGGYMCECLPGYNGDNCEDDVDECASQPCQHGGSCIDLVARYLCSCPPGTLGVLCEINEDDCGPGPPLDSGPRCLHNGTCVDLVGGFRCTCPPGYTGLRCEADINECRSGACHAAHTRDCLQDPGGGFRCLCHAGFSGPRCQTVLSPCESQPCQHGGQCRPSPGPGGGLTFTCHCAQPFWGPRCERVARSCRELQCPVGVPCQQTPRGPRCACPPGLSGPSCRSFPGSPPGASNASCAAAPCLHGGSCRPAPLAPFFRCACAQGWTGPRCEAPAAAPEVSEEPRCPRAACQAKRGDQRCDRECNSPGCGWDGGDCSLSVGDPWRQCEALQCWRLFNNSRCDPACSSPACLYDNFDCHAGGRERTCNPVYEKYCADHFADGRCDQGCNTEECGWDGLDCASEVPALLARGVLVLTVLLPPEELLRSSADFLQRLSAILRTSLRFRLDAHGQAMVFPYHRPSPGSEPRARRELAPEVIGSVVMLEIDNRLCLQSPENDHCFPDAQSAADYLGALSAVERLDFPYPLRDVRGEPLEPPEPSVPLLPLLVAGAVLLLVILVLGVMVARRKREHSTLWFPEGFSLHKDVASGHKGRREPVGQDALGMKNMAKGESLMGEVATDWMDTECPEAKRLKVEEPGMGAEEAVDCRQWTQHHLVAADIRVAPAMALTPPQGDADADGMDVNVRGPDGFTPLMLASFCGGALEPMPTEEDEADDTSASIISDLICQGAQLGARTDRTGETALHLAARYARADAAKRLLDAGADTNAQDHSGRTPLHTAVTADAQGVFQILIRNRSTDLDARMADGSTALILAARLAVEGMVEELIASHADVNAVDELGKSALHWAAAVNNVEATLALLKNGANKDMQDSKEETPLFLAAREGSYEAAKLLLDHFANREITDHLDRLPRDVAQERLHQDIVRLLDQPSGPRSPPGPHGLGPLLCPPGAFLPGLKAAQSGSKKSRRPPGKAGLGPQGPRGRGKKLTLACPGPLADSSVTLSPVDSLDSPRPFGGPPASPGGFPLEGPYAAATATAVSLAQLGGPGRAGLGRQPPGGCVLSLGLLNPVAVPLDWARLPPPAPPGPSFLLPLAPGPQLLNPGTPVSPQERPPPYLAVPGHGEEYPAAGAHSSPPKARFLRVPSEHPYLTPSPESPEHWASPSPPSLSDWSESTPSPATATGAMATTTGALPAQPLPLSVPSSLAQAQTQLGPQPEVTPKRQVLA
Sequence of Pro-neuregulin-1, membrane-bound isoform (Homo sapiens) (Q02297 whole entry, looked up, the tested form may be a part, canonical isoform): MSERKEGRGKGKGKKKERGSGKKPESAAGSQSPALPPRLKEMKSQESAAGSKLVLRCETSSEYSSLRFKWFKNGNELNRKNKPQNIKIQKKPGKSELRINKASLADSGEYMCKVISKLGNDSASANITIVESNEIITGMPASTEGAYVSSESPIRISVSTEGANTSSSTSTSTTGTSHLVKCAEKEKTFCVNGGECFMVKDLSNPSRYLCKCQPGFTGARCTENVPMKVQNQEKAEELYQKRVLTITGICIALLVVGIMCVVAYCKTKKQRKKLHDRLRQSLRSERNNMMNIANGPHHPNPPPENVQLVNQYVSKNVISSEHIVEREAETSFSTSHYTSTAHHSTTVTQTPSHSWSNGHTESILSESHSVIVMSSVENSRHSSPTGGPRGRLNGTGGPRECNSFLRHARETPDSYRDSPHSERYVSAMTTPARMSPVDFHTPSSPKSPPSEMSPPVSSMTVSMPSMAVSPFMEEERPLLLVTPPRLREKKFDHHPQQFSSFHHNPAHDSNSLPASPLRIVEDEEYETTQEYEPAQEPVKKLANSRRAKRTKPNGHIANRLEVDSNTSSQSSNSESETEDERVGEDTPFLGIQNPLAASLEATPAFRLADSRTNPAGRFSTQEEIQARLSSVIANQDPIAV
Sequence of Torsin-1A-interacting protein 2 (Homo sapiens) (Q8NFQ8 whole entry, looked up): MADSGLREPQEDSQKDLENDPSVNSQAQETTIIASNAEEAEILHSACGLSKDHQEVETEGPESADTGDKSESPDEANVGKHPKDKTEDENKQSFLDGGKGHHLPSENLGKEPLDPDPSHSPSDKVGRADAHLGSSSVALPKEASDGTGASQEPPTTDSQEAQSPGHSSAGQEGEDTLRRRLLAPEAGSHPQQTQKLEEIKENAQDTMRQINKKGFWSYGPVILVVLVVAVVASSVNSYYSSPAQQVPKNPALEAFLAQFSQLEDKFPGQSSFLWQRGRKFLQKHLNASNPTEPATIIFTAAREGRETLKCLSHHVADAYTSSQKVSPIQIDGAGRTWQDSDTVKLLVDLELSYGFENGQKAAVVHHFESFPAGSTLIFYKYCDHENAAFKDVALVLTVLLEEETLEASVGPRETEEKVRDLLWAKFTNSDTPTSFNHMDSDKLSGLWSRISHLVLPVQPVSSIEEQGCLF

Structure (SMILES)	composite z-score [1]	composite z-score [2]	composite z-score [3]	composite z-score [4]	composite z-score [5]	composite z-score [6]	composite z-score [7]	z-score [8]	composite z-score [9]	composite z-score [10]	composite z-score [11]	z-score [12]	z-score [13]	z-score [14]	composite z-score [15]	z-score [16]	composite z-score [17]	composite z-score [18]	composite z-score [19]	composite z-score [20]
COC(=O)C(CC#Cc1ccc2c(c1)[C@]1(C(=O)N2)[C@H](c2ccc(O)cc2)N2[C@H](c3ccccc3)[C@H](c3ccccc3)OC(=O)[C@H]2[C@@H]1C(=O)N1CCN(c2ncccn2)CC1)C(=O)OC	0.136	0.215	-0.0035	0.349	0.577	1.86	1.35	-1.36 (inactive)	0.599	0.351	1.55	1.07 (inactive)	0.516 (inactive)	1.93 (inactive)	3.21	0.248 (inactive)	0.107	0.24	0.975	0.0167
CC(C)OC(=O)C=C1C[C@@H](c2cccc(Cl)c2)O[C@@H](c2cccc(Cl)c2)O1	0.614	0.31	0.0442	0.771	0.028	0.903	0.891	-0.582 (inactive)	0.186	-0.189	-0.341	-0.338 (inactive)	-5.58 (inactive)	-0.764 (inactive)	1.99	-0.391 (inactive)	-0.0009	-0.225	-0.735	-0.13
COCCCNC(=O)[C@@H]1c2ccccc2C(=O)N(Cc2ccccc2)[C@H]1c1ccc(CO)cc1	0.0981	0.361	-0.0952	0.12	0.712	0.943	0.565	-0.179 (inactive)	0.418	0.253	0.726	-1.29 (inactive)	-0.0108 (inactive)	-0.212 (inactive)	1.53	-0.167 (inactive)	0.384	0.525	0.109	0.236
O=c1cccc(-c2ccccc2Cl)o1	-0.152	-0.201	-0.0621	0.366	0.772	-0.234	0.311	1.17 (inactive)	0.241	-0.0047	0.023	-0.871 (inactive)	-0.463 (inactive)	2.12 (inactive)	0.551	-0.252 (inactive)	-0.127	0.466	-0.691	-0.139
C=C(CCCC)/C(=C/C[C@H](OC(=O)c1ccncc1)c1ccc(OCCO)cc1)c1cc(C(=O)OC)ccc1OC	-0.126	0.123	-0.031	1.15	0.563	0.348	1.01	31.6 (active)	-0.348	-0.195	0.834	0.992 (inactive)	-0.78 (inactive)	-0.676 (inactive)	1.27	0.987 (inactive)	-0.187	-0.395	-0.0191	0.689
C[N+](C)(C)CCCC[C@@H]1NC(=O)[C@@H]2C[C@H](C(=O)NCCCCCCNC(=O)CS)[C@H](c3ccc(O)cc3)N2C1=O	0.973	-0.951	-0.193	0.0372	-1.41	0.801	1.47	-0.338 (inactive)	-0.622	0.235	0.567	0.562 (inactive)	-0.0042 (inactive)	0.525 (inactive)	0.479	-0.0327 (inactive)	-0.115	-0.533	-0.627	-0.225
COc1ccc([Si](C)(C)[C@H]2[C@H](CCO)O[C@@]3(C(=O)N(Cc4ccccc4)c4ccc(N5CCCCC5=O)cc43)[C@@H]2C)cc1	-0.347	0.455	-0.0428	0.74	0.333	0.39	0.909	-2.44 (inactive)	-0.227	-0.0645	1.56	0.296 (inactive)	-0.158 (inactive)	1.97 (inactive)	1.9	0.587 (inactive)	-0.17	1.23	0.932	-0.123
O=C1O[C@@H](c2ccccc2)[C@@H](c2ccccc2)N2[C@@H](c3ccc(OCCO)cc3)[C@]3(C(=O)Nc4ccc(C#CC5=CCCCC5)cc43)[C@@H](C(=O)N3CCCCCCC3)[C@H]12	3.69	1.51	0.753	0.867	1.49	1.38	1.26	1.75 (inactive)	3.12	0.354	1.53	1.1 (inactive)	-1.09 (inactive)	2.13 (inactive)	3.98	0.29 (inactive)	1.6	1.78	1.03	1.26
COC(=O)c1c(CC[C@@H](CO)NC(=O)NCCc2c[nH]c3ccccc23)oc(C(=O)Cc2ccccc2)c1C(=O)OC	-0.379	0.488	0.0858	0.203	0.0378	-0.0379	0.939	1.49 (inactive)	0.224	0.0036	0.578	0.433 (inactive)	0.215 (inactive)	-1.62 (inactive)	1.53	0.528 (inactive)	-0.117	0.145	0.316	-0.126
CC#CC(=O)Oc1ccc(Br)cc1C=CC(=O)OCC	0.559	-0.422	-0.0304	0.0178	-0.497	0.334	1.34	0.128 (inactive)	0.375	0.095	0.162	-23.6 (active)	-16 (active)	-2.38 (inactive)	1.18	-0.0056 (inactive)	0.188	-0.157	0.0254	-0.0765
